# Pf growth 96h: P. falciparum growth inhibition at 96 hours. P. falciparum luciferase reporter growth, 96 h. Potency, µM (top dose mostly 28.7 µM), inactives show at the highest dose activity change, negative = inhibition, actives largely listed as inhibitors. 6.9% of 320,000 active. AID 504834; further: potency means the concentration at half of the fitted maximal effect; on the % scale 0 is the no-effect control and ±100 the full control effect
#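 Two-generation exposure (96 h) targets delayed-death phenotype. Reporter parasites carrying integrated firefly luciferase, in red cells at 2% hematocrit and 0.05% parasitemia final, kept at 37 C, 5% CO2; luminescence loss indicates inhibition.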
# Shiga toxin inh: blocks Shiga toxin action in Vero cells | 9.2% of 290,000 active | inhibition, % at 38.7 µM | Vero cells, Shiga toxin protein synthesis inhibition reporter; in the data active means inhibition mostly above about 28%, no sharp cut-off; inactive means mostly below about 43%; further: 0% is about no effect
# Pf growth 48h: inhibits P. falciparum growth in the first generation, 48 h. Potency, µM (highest dose often 28.7 µM), for the others: at the highest dose activity change, negative = inhibition, actives largely listed as inhibitors. P. falciparum luciferase growth in erythrocytes, 48 h. 5.9% of 310,000 active; further: potency means the concentration at half of the fitted maximal effect; on the % scale 0 is the no-effect control and ±100 the full control effect
#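 Growth was read as firefly luciferase luminescence after a 48 h, 37 C, 5% CO2 exposure of compounds to reporter-bearing P. falciparum cultures (0.1% parasitemia, 2% hematocrit final) in Albumax-supplemented RPMI 1640.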
# CHX counter: affects cycloheximide protein synthesis inhibition readout, counter-screen; cell reporter, cycloheximide protein synthesis inhibition counterscreen; AID 2314; 12% of 300,000 active; max response, %; in the data active means max response mostly above about 13%, no sharp cut-off; inactive means mostly below about 14%; further: read at 38.3 µM for the half of the compounds with a filed dose; 0% is about no effect
# NS1 inh: blocks influenza NS1 protein function. Potency, µM (series often up to 46.1 µM), for inactives: top-dose activity, positive = more growth. 0.4% of 270,000 active; calls by dose curve; further: potency means the concentration at half of the fitted maximal effect; actives are rising curves; nearly all actives have a fitted effect of over 50% in size
#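 Growth recovery, yeast-based: influenza A NS1 expressed in S. cerevisiae causes slow growth, and suppressors are detected by OD600. The parent strain without NS1 is used as positive control.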
# * hit, by the source's call; ? = inconclusive; / = no result shown. Sampled rows, rich in hits. Any-hit rate of the full collection: about 21%. Unless noted, the call rests on the fitted dose curve; in most records, active means well fitted inhibition curve with a large enough effect; inconclusive means small, poorly fitted or top-dose-only effect, or another doubt; inactive means no such curve, though single readings can be large or run the other way.
SMILES,Pf growth 96h,Shiga toxin inh,Pf growth 48h,CHX counter,NS1 inh
CCOC(=O)c1c(C)[nH]c(N=Nc2cccc(OC)c2)c1C,256%,154*,358%,58*,/
CCOc1ccc2c(c1)[N+](C)(C)C(C)(C)C=C2C,-24%,-10,1.2µM*,-3,/
Cc1ccc(Nc2nc(N)nc(CN3CCCCCC3)n2)cc1,/,10,-8%,-1,-2%
COCCCNC(=S)NC1CCCCC1,41%,-4,-2%,1,11%
CCc1nnc(NS(=O)(=O)c2ccc(NC(=O)CCC(=O)O)cc2)s1,-16%,-10,-4%,0,-14%
O=C(c1ccc(Br)o1)N(Cc1ccccc1)c1ccccn1,/,-8,/,4,-8%
COc1ccc(NC(=O)COc2cccc3c2CCN(Cc2cccnc2)C3=O)cc1,?,-36,?,1,0%
CCc1nc2scc(-c3cccs3)c2c(=O)o1,?,-5,4%,-1,12%
O=C1C=C(c2cc(F)ccc2F)C[C@@H](c2ccc(Cl)cc2)C1,?,/,3.7µM*,/,/
COCCN1Cc2cccc(C(=O)Nc3cccc(-c4nc5ccccc5[nH]4)c3)c2C1=O,?,105,1.9µM*,48*,5%
CCCNC(=O)N1CCN(S(C)(=O)=O)CC1,14%,1,-4%,2,4%
CN(C)c1ccc(-c2n(C)c3ccccc3[n+]2C)cc1,/,52*,?,27*,6%
Cc1ccc(C2NC(=NCc3ccccc3)Nc3nc(C)cc(=O)n32)cc1 (stereo unspecified),2%,-6,-9%,1,6%
COc1ccc(-c2c(-c3ccccc3OC)sc3ccccc23)cc1OC,9.3µM*,-13,?,-3,15%
COC(=O)C1=C(C)Nc2c(c(=O)n(C)c(=O)n2C)C1c1ccncc1 (stereo unspecified),?,-9,8%,-6,4%
COc1ccc(CCNC(=O)CSc2nc3ncccc3[nH]2)c(OC)c1,?,-4,-3%,-3,-2%
Cc1cccc(COc2ccc(/C=N/NC(=O)c3nnn(-c4nonc4N)c3C)cc2)c1,-9%,-5,27%,-9,-15%
Cc1ccc(NC2c3ccccc3C(=O)N2c2cccnc2)cc1 (stereo unspecified),?,1,-12%,1,-1%
CCC[C@@H]1C[C@@H](C(=O)N[C@@H]([C@H]2O[C@H](SC)[C@H](O)[C@@H](O)[C@H]2O)[C@@H](C)O)N(C)C1,0.17µM*,-5,2.7µM*,5,/
CCc1cccc(NC(=O)CSc2nc3c(c(=O)[nH]2)CCCC3)c1,8.3µM*,-8,-9%,-5,8%
O=C(/C=C/Nc1ccc(F)cc1F)c1cccs1,?,49*,65%,46*,-11%
CCOC(=O)c1[nH]c2ccc(F)cc2c1NC(=O)C(C)N1CCc2cc(OC)c(OC)cc2C1 (stereo unspecified),?,-17,15µM*,-2,-87%
CN(CC(=O)Nc1cccc(F)c1)C(=O)c1cn(-c2ccccc2)nc1-c1ccc(Cl)cc1,?,/,15µM*,/,/
COc1ccc(CNC(=O)CN(C(=O)c2csnn2)c2ccc(C(C)=O)cc2)cc1,0%,39,10µM*,10,-1%
Cc1cccc(NC(=S)N/N=C(\c2ccccc2)C(C)C)c1,38%,55*,?,26*,-6%
SMILES,Pf growth 96h,Shiga toxin inh,Pf growth 48h,CHX counter,NS1 inh
CCOc1cccc(NC(=O)c2cnccc2C(F)(F)F)c1,22%,36,8%,-2,6%
COc1ccc(Nc2nc(-c3cccnc3)cs2)c(OC)c1,-10%,38*,?,37*,-62%
Cc1nn(C(C)C)c(C)c1CN1CCCC(C(=O)c2cccc(OC(C)C)c2)C1 (stereo unspecified),12µM*,-7,?,-3,3%
Cc1ccc2c(c1)[nH]c1c(N3CCN(Cc4ccc5c(c4)OCO5)CC3)ncnc12,/,-18,2.9µM*,-3,-69%
O=C(NC1CC1)c1nc(Cn2cc([N+](=O)[O-])cn2)no1,-20%,2,13%,-8,3%
O=C(Nc1ccon1)c1sc2cc(Cl)ccc2c1Cl,-19%,-5,?,-3,11%
Cc1nn(-c2ccccc2)c(N)c1N=Nc1ccccc1,1%,77*,167%,74*,-32%
C=CCOC(=O)C(C#N)c1nc2ccccc2nc1N1CCC(C(=O)OCC)CC1 (stereo unspecified),56%,35,1.2µM*,5,-15%
Cc1ccc(S(=O)(=O)N2CCSC2)cc1C,3%,-11,-2%,-2,7%
COc1ccc(Cc2nc3ccc(C(=O)NCC(C)(C)OC)cc3o2)cc1,103%,96*,-13%,34*,-13%
COc1cccc(CC(NC(C)=O)C(=O)NC2CCN(S(=O)(=O)c3ccc(C)cc3)CC2)c1OC (stereo unspecified),-3%,-27,0%,-4,1%
C/C(=N\NC1=NCCN1)c1ccccc1,?,0,-30%,0,-2%
O=C(NC(=S)Nc1ccc(Br)cn1)c1cccnc1,?,30,?,28*,-3%
Cc1cccc(Nc2nc(N)nc(CN3CCN(C)CC3)n2)c1,/,-12,16%,-6,-5%
CCCOc1ccccc1/C=C1\SC(N)=NC1=O,12µM*,-8,?,2,-8%
O=C(c1ccc2c3c(cccc13)CC2)C1CCCN(Cc2ccccn2)C1 (stereo unspecified),-6%,-16,2.3µM*,-2,-3%
Cc1ccnc(NC(=O)c2ccc(Cl)s2)c1,214%,70*,168%,53*,-14%
CC(=O)CC(C)(C)Nc1nc2ccc([N+](=O)[O-])cc2o1,33%,49,30%,13,1%
COc1ccc(Nc2nc(OC)nc(N3CCN(c4ccc(OC)cc4)CC3)n2)cc1,?,1,9.3µM*,0,-40%
COc1ccc(CNc2cccc3[nH]c(C(F)(F)F)nc23)cc1OC,-11%,-9,1.5µM*,-5,?
O=C(N/N=C/c1ccc(O)cc1)c1csc2ccccc12,30%,17,21%,16,-3%
COc1ccc(C(C#N)N2CCC(c3ccccc3)=N2)cc1 (stereo unspecified),34%,43*,47%,21*,4%
CCOC(=O)Nc1ccc2nc(N3CCCCCC3)sc2c1,164%,126*,111%,34*,-40%
CN(C)C(=O)CSc1ncccc1-c1nc2ccccc2[nH]1,-21%,-8,11%,1,-5%
O=C(COC(=O)c1c(Cl)cccc1Cl)NC1CCCCC1,40%,38,-3%,22,2%
SMILES,Pf growth 96h,Shiga toxin inh,Pf growth 48h,CHX counter,NS1 inh
O=C(Nc1cccc(OC(=O)N2CCOCC2)c1)N1CCOCC1,18%,-11,-2%,-2,0%
COc1cccc2sc(NNC(=O)C3COc4ccccc4O3)nc12 (stereo unspecified),-4%,2,-8%,17,/
COC(=O)CSc1ncc(S(=O)(=O)c2ccccc2)c(=O)[nH]1,-7%,2,/,-6,14%
COCCNC(=S)Nc1ccc(Cl)c(Cl)c1,?,5,13%,15*,-3%
Cc1[nH]c2ccc(OC(F)(F)F)cc2c1CCNCc1ccc(Cl)cc1,?,-12,?,-3,-6%
Cc1ccc(C)c(Nc2nc3ccc(C)cc3n3cnnc23)c1,7%,-3,?,-1,-7%
Cc1ccccc1CCNC(=O)C1CCC(=O)N(CCc2cccc(F)c2)C1 (stereo unspecified),2%,10,-18%,12,-2%

# From PubChem BioAssay
